Screening data from PubChem BioAssay.
Sm TGR block = inhibitors of Schistosoma mansoni thioredoxin glutathione reductase; 360,000 tested, 3% active; Potency, µM (doses to about 114 µM), usual class: inhibitors; purified TGR, DTNB reduction, TNB absorbance 405 nm; AID 485364; note: nearly all actives have a fitted effect of over 60% in size
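Kinetic colorimetric format: TGR-catalysed, NADPH-driven DTNB reduction monitored via TNB absorbance. Enzyme dispensed at 20 nM; compound exposure 15 min at room temperature before reaction start.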
AmpC no deterg = AmpC beta-lactamase inhibition without detergent | P00811 | AmpC nitrocefin hydrolysis, absorbance 480 nm, 0.0001% Triton | Potency, µM (series often up to 57.1 µM), most hits filed as inhibitors | 330,000 tested, 0.52% active; note: nearly all actives have a fitted effect of over 20% in size
Target sequence (P00811 whole entry, looked up): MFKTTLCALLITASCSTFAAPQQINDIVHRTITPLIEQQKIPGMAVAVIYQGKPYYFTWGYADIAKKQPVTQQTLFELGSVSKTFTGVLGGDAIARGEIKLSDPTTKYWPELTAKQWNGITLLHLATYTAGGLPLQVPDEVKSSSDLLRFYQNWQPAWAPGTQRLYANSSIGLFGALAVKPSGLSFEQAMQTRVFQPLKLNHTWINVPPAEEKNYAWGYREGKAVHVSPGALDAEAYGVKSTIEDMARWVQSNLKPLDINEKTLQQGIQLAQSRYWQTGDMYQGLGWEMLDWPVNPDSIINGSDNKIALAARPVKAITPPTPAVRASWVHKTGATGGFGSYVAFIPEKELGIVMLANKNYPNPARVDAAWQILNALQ
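20 mM phosphate pH 7.0 + 0.01% (detergent screen) or 0.0001% Triton X-100; 5.3 nM AmpC reagent; cpd preinc 15 min RT; nitrocefin (800 uM stock) to start; A480 q20 s × 4 min; Activity was normalised to no-enzyme and no-compound control wells.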
RE007 growth inh = less growth of the S. pombe RE007 Vpr strain; Potency, µM (doses to about 92.2 µM), most hits filed as inhibitors; 360,000 tested, 0.21% active; S. pombe RE007 Vpr strain, BacTiter-Glo ATP luminescence, 24 h; AID 651644; active = well fitted falling curve with a large enough effect; inconclusive = small, poorly fitted or top-dose-only effect; inactive = no such curve, though single readings can be large or run the other way; note: nearly all actives have a fitted effect of over 50% in size
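Fission yeast RE007 carrying one integrated HIV-1 vpr copy, seeded at OD 0.01 in PMG+AL medium with 23 nL pinned compound. Grown 24 h at 30 degrees; viability read by BacTiter-Glo luminescence after 5 min.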
AmpC detergent = AmpC beta-lactamase inhibition with detergent present. AID 485294. Potency, µM (series often up to 114 µM), usual class: inhibitors. AmpC hydrolysis of nitrocefin, absorbance 480 nm, 0.01% Triton. 370,000 tested, 0.041% active; note: nearly all actives have a fitted effect of over 25% in size
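20 mM phosphate pH 7.0 + 0.01% (detergent screen) or 0.0001% Triton X-100; 5.3 nM AmpC reagent; cpd preinc 15 min RT; nitrocefin (800 uM stock) to start; A480 q20 s × 4 min; Activity was normalised to no-enzyme and no-compound control wells.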
Giardia FBPA inh = Giardia lamblia aldolase inhibition. A8B2U2. purified Giardia FBPA. Potency, µM (doses to about 59.6 µM), most hits filed as inhibitors. 290,000 tested, 0.71% active. AID 2451; note: nearly all actives have a fitted effect of over 55% in size
Target sequence (A8B2U2 whole entry, looked up): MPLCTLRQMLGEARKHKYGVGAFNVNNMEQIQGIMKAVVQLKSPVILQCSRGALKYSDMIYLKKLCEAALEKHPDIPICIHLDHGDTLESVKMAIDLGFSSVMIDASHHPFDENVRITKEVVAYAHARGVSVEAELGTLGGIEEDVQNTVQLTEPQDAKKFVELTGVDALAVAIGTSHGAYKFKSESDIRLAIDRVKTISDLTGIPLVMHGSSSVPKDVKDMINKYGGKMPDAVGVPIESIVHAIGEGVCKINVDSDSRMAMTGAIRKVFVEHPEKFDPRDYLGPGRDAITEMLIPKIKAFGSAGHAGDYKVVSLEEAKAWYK
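40 nM FBPA preincubated 10 min at RT with compound (up to 57.5 uM final), then substrate plus GAPDH/TPI/NAD/arsenate coupling and diaphorase/resazurin added. Fluorescence read after 20 min at RT, 525/598 nm.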
Each line names hits and unclear results; the compound was inactive in the other large screens; ! = not active in a repeat. Most compounds without a hit are left out; they make up all but 3.4% or so of the library. Unless noted, calls come from the whole dose curve; as a rule, active = well fitted curve in the direction sought with a large enough effect; inconclusive = small, poorly fitted or top-dose-only effect, or another doubt; inactive = no such curve, though single readings can be large; an effect the other way counts as inactive or inconclusive.

COc1ccc(C2=NO[C@@H]3C(=O)N(c4ccc5c(c4)OCCO5)C(=O)[C@H]23)cc1OC	Sm TGR block 45µM, AmpC detergent inconclusive
O=C(O)c1cccc(N2C(=O)c3cccc4cccc(c34)C2=O)c1	none
Cc1ccc(CNC(=O)C2c3ccccc3C(=O)N(C)C2c2c[nH]c3ccccc23)o1 (stereo not given)	Sm TGR block 50.1µM (no result: AmpC no deterg)
COc1ccccc1N1CCN(C(=O)c2cc(-c3ccco3)on2)CC1	Sm TGR block 56.2µM
CCOc1ccc(CCNS(=O)(=O)c2cnc[nH]2)cc1OCC	none
CCCCCCCCCCCCCCCC[n+]1cccc2ccccc21	Sm TGR block inconclusive, RE007 growth inh 11µM
Cc1ccc(NC(=O)c2cc(N3C(=O)C=CC3=O)ccc2Cl)cc1C	Sm TGR block 0.794µM, RE007 growth inh 10µM
Cc1cc(C)c(S(=O)(=O)NCCc2cc3cc(C)c(C)cc3[nH]c2=O)c(C)c1	none (no result: AmpC no deterg, RE007 growth inh, Giardia FBPA inh)
N.N.O=C(O)C1(C(=O)O)CCC1.[Pt]	Giardia FBPA inh 17.7µM! (no result: Sm TGR block, AmpC no deterg, RE007 growth inh, AmpC detergent)
Cc1ccccc1NC(=S)N1CCC(C(=O)c2ccc(F)cc2)CC1	AmpC no deterg inconclusive
Cc1cc(NC(=O)c2sc(Nc3cccc(C(F)(F)F)c3)nc2N)no1	AmpC detergent inconclusive
Cc1ccccc1OCC(=O)N/N=C/c1ccc(N2CCOCC2)o1	Sm TGR block 7.9µM (no result: Giardia FBPA inh)
CCCOCc1cc(CN2CCN(c3cccc(Cl)c3)CC2)c(O)c2ncccc12	none (no result: AmpC no deterg, RE007 growth inh, Giardia FBPA inh)
CC1(C)CC(NC(=S)Nc2ccc([N+](=O)[O-])cc2)CC(C)(C)N1	Sm TGR block 50.1µM
CCSc1nc(-c2ccccc2)cc(=O)[nH]1	none (no result: Giardia FBPA inh)
Cc1ccc(-n2nnnc2C(Cl)c2nnnn2-c2ccc(C)cc2)cc1	Sm TGR block 25µM
COC(=O)c1ccc(C)c(N(CCO)CCO)c1	none
C=CCN1C(=O)/C(=c2\sc3nc(=O)c(Cc4ccc(OC)c(OC)c4)nn3c2=O)c2ccccc21	Sm TGR block 0.631µM
CC(=O)Nc1nc2ccccc2n1Cc1ccccc1C	none
COc1cc(OC)c2c(c1)OC(c1ccccc1)CC2=O (stereo not given)	none (no result: Sm TGR block, AmpC no deterg, RE007 growth inh, AmpC detergent)
CCN(C(=O)CCS(=O)(=O)c1cccc2nsnc12)c1cccc(C)c1	Sm TGR block inconclusive
O=C(NC1CC1)c1ccc(Cn2c(SCc3cccc(F)c3)nc3cccnc32)cc1	none (no result: AmpC no deterg, RE007 growth inh, Giardia FBPA inh)
CC1CCN(C(=O)CSc2ccc(-c3ccccc3)nn2)CC1	Sm TGR block 20µM
CN1CCN(c2ccc(CNS(=O)(=O)c3ccsc3)cc2)CC1	none
Cc1ccc(-n2c(CCC(=O)O)ccc2-c2cccs2)cc1Cl	Sm TGR block 7.94µM (no result: AmpC no deterg, RE007 growth inh, Giardia FBPA inh)
CCOC(=O)c1ccccc1NC(=O)N1CCn2c(C)ccc2C1CC (stereo not given)	Sm TGR block 7.08µM, Giardia FBPA inh inconclusive
Cc1nn(CC(=O)Nc2c(F)cc(F)cc2Br)c(=O)c2cccn12	none (no result: Giardia FBPA inh)
CCOC(=O)c1ccc(CC(=O)c2ccc(O)c(O)c2O)o1	Sm TGR block inconclusive, Giardia FBPA inh 11µM
CCN(CC)CCNC(=O)C1CCCN(c2nnc(C)c3c(C)n(-c4ccc(Cl)cc4)nc23)C1 (stereo not given)	none (no result: AmpC no deterg, RE007 growth inh, Giardia FBPA inh)
O=C(CNC(=O)c1ccc([N+](=O)[O-])cc1)N/N=C/c1c[nH]c2ccccc12	none
Cc1cccc(OCC(=O)N/N=C/C=C/c2ccco2)c1	Sm TGR block 40µM (no result: RE007 growth inh)
CCCCCCCCC[n+]1cccc2c3ccccc3ccc21	none
O=C1OC(c2ccccc2)=C/C1=C\N1CCOCC1	Sm TGR block 20µM
CCN1CC2([N+](=O)[O-])C=CC(=O)C([N+](=O)[O-])(C1)C2CC(=O)c1ccccc1 (stereo not given)	Sm TGR block 13µM
CCOCCCn1c(SCC(=O)Nc2ccc(C(C)C)cc2)nc2c(sc3ccccc32)c1=O	none (no result: AmpC no deterg, RE007 growth inh, Giardia FBPA inh)
COc1cc(C(=O)N(Cc2ccco2)Cc2cc3ccccc3[nH]c2=O)cc(OC)c1OC	none
CN1CCN(Cc2cc(COCc3ccccc3)c3cccnc3c2O)CC1	Sm TGR block 25µM, AmpC detergent inconclusive
Cc1cccc(C2CC(c3ccc(Cl)cc3)Nc3nc(N)nn32)c1 (stereo not given)	AmpC no deterg 3.5µM, AmpC detergent inconclusive
O=C(/C=C/c1ccc([N+](=O)[O-])cc1)c1cccnc1	Sm TGR block 15.8µM, RE007 growth inh 15.8µM
CCN(CC(=O)Nc1ccc(C(C)=O)cc1)CC(=O)Nc1ccccc1C(F)(F)F	Sm TGR block 32µM
O=C1C(Cl)=C(NCC2CCCO2)C(=O)N1c1ccccc1 (stereo not given)	Sm TGR block 50.1µM
CN(c1ccc(O)cc1)c1nc(O)c(C2=c3ccccc3=NC2=O)s1	none (no result: Sm TGR block, AmpC no deterg, AmpC detergent, Giardia FBPA inh)
Cc1ccc(C)c2[nH]c(=O)c(CN(CCN3CCOCC3)Cc3nnnn3CC3CCCO3)cc12 (stereo not given)	Sm TGR block 20µM
Cc1ccc(C(=O)CNc2cccc([N+](=O)[O-])c2)cc1	none
O=S(=O)(CCc1ccccc1)c1nnnn1-c1ccc(F)cc1Br	none (no result: Sm TGR block, AmpC no deterg, RE007 growth inh, AmpC detergent)
O=C(c1ccccc1)c1ccc2nc(N3CCN(C(=O)c4ccco4)CC3)c3nncn3c2c1	Sm TGR block 45µM
Cc1ccc(N/N=C(\C#N)C(N)=S)c(C)c1	Sm TGR block inconclusive, AmpC no deterg 3.5µM
O=C(NN1C(=O)C2C3C=CC(O3)C2C1=O)c1cccc(O)c1 (stereo not given)	Sm TGR block 20µM
CCC(C)(C)n1nnnc1C(c1ccc2ncccc2c1)N1CCN(c2ccc(O)cc2)CC1 (stereo not given)	Sm TGR block 50µM, Giardia FBPA inh inconclusive
O=C1/C(=C/c2ccc([N+](=O)[O-])cc2)C=C(c2ccccc2)N1c1ccccc1	none
Cc1cccc(NS(=O)(=O)c2cccc(C(=O)N3CCCCCCC3)c2)c1	none (no result: Giardia FBPA inh)
Cc1c(O)c(=O)n(-c2ccccc2)n1C	Sm TGR block 11µM
Cc1ccc2nc(Cl)c(/C=C/C(=O)c3ccco3)cc2c1	Sm TGR block inconclusive
Cc1ccc(/C=C/C(=O)OCC(=O)NCc2ccccc2)o1	Sm TGR block inconclusive (no result: Giardia FBPA inh)
O=C(O)/C=C/C(=O)Nc1ccc(Cl)cc1C(=O)c1ccccc1	Sm TGR block 22µM
Cc1ccc([N+](=O)[O-])c2c1C(N1CCCC1)C(C)(C)O2 (stereo not given)	Sm TGR block 56µM, AmpC detergent inconclusive
Cc1ccc(CN2C(=O)c3ccccc3C2C(=O)NCc2cccnc2)cc1 (stereo not given)	Sm TGR block inconclusive
Cc1cccc(-n2ncc3c(Nc4c(C)n(C)n(-c5ccccc5)c4=O)ncnc32)c1	none
